# In publication PMC11006913:
# Numbering of substitutions follows the chain as printed.
# Experiments:
# Assay in all cases: PBM; 200 nM protein, PBS
# Conditions in all cases: dsDNA, one strand shown
# VENTX [1] = biological target: T1, VENTX (Homo sapiens, UniProt O95231 78-163, R121Q)
# T1 sequence: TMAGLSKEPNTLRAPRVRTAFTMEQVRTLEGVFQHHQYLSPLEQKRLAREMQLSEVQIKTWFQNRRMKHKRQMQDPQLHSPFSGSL
# VENTX [2] = biological target: T2, VENTX (Homo sapiens, UniProt O95231 78-163)
# T2 sequence: T1 sequence with Q44R
# VENTX [3] = biological target: T3, VENTX (Homo sapiens, UniProt O95231 78-163, Y115F)
# T3 sequence: T1 sequence with Y38F, Q44R
# ALX1 [4] = biological target: ALX1 (Homo sapiens, UniProt Q15699 118-204, L144V)
# ALX1 (Homo sapiens, UniProt Q15699 118-204, L144V), sequence (Q15699 118-204 L144V): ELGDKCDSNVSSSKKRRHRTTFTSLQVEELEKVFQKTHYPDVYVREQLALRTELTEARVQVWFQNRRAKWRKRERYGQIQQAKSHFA
# ALX1 [5] = biological target: ALX1 (Homo sapiens, UniProt Q15699 118-204, L144R)
# ALX1 (Homo sapiens, UniProt Q15699 118-204, L144R), sequence (Q15699 118-204 L144R): as the sequence (Q15699 118-204 L144V) above, with V27R counted along it
# PROP1 [6] = biological target: PROP1 (Homo sapiens, UniProt O75360 56-141)
# PROP1 (Homo sapiens, UniProt O75360 56-141), sequence (O75360 56-141): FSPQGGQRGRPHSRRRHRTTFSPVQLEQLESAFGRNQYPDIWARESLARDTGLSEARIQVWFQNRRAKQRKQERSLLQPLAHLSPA
# PROP1 [7] = biological target: PROP1 (Homo sapiens, UniProt O75360 56-141, R99H)
# PROP1 (Homo sapiens, UniProt O75360 56-141, R99H), sequence (O75360 56-141 R99H): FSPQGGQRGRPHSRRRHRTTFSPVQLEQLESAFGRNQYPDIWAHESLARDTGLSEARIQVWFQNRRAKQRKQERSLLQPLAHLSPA
# PROP1 [8] = biological target: PROP1 (Homo sapiens, UniProt O75360 56-141, F88S)
# PROP1 (Homo sapiens, UniProt O75360 56-141, F88S), sequence (O75360 56-141 F88S): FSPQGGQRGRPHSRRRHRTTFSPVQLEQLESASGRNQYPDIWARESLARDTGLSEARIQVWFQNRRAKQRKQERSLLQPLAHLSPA
# ALX1 [9] = biological target: ALX1 (Homo sapiens, UniProt Q15699 118-204)
# ALX1 (Homo sapiens, UniProt Q15699 118-204), sequence (Q15699 118-204): as the sequence (Q15699 118-204 L144V) above, with V27L counted along it
# VAX1 [10] = biological target: VAX1 (Homo sapiens, UniProt Q5SQQ9 86-172)
# VAX1 (Homo sapiens, UniProt Q5SQQ9 86-172), sequence (Q5SQQ9 86-172): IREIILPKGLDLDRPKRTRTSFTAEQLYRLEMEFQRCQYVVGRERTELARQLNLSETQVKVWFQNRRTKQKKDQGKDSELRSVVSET
# VAX1 [11] = biological target: VAX1 (Homo sapiens, UniProt Q5SQQ9 86-172, T142I)
# VAX1 (Homo sapiens, UniProt Q5SQQ9 86-172, T142I), sequence (Q5SQQ9 86-172 T142I): as the sequence (Q5SQQ9 86-172) above, with T57I counted along it
# VAX1 [12] = biological target: VAX1 (Homo sapiens, UniProt Q5SQQ9 86-172, K157R)
# VAX1 (Homo sapiens, UniProt Q5SQQ9 86-172, K157R), sequence (Q5SQQ9 86-172 K157R): as the sequence (Q5SQQ9 86-172) above, with K72R counted along it
# HOXD13 [13] = biological target: HOXD13 (Homo sapiens, UniProt P35453 263-343, T313R)
# HOXD13 (Homo sapiens, UniProt P35453 263-343, T313R), sequence (P35453 263-343 T313R): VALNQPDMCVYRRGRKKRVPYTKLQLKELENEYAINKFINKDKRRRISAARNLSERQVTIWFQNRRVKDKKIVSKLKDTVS
# HOXD13 [14] = biological target: HOXD13 (Homo sapiens, UniProt P35453 263-343)
# HOXD13 (Homo sapiens, UniProt P35453 263-343), sequence (P35453 263-343): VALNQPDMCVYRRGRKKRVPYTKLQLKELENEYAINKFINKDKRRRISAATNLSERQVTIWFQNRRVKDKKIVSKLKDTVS
# HOXD13 [15] = biological target: HOXD13 (Homo sapiens, UniProt P35453 263-343, T313A)
# HOXD13 (Homo sapiens, UniProt P35453 263-343, T313A), sequence (P35453 263-343 T313A): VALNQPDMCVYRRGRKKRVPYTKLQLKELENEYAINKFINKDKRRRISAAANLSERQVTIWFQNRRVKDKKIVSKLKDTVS
# MSX2 [16] = biological target: MSX2 (Homo sapiens, UniProt P35548 130-214, R199I)
# MSX2 (Homo sapiens, UniProt P35548 130-214, R199I), sequence (P35548 130-214 R199I): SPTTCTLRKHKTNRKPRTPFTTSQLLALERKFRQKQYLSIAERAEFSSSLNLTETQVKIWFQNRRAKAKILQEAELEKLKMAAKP
# MSX2 [17] = biological target: MSX2 (Homo sapiens, UniProt P35548 130-214)
# MSX2 (Homo sapiens, UniProt P35548 130-214), sequence (P35548 130-214): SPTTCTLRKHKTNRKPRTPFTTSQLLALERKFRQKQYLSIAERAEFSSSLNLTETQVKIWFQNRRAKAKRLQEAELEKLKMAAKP
# MSX2 [18] = biological target: MSX2 (Homo sapiens, UniProt P35548 130-214, F161Y)
# MSX2 (Homo sapiens, UniProt P35548 130-214, F161Y), sequence (P35548 130-214 F161Y): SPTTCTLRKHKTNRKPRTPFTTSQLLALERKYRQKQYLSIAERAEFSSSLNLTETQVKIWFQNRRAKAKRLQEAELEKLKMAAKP
# HOXB6 [19] = biological target: HOXB6 (Homo sapiens, UniProt P17509 132-218, K202E)
# HOXB6 (Homo sapiens, UniProt P17509 132-218, K202E), sequence (P17509 132-218 K202E): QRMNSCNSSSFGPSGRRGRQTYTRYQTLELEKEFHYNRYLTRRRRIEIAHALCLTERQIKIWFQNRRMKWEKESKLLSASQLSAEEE
# HOXA2 [20] = biological target: HOXA2 (Homo sapiens, UniProt O43364 129-215, R185T)
# HOXA2 (Homo sapiens, UniProt O43364 129-215, R185T), sequence (O43364 129-215 R185T): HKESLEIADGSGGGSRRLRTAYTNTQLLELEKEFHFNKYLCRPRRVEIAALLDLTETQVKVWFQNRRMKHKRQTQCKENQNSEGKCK
# ALX3 [21] = biological target: ALX3 (Homo sapiens, UniProt O95076 139-225, N203Q)
# ALX3 (Homo sapiens, UniProt O95076 139-225, N203Q), sequence (O95076 139-225 N203Q): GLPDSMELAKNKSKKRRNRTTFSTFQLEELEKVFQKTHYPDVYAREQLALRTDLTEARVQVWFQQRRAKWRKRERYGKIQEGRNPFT
# HOXA2 [22] = biological target: HOXA2 (Homo sapiens, UniProt O43364 129-215, R185K)
# HOXA2 (Homo sapiens, UniProt O43364 129-215, R185K), sequence (O43364 129-215 R185K): as the sequence (O43364 129-215 R185T) above, with T57K counted along it
# ALX3 [23] = biological target: ALX3 (Homo sapiens, UniProt O95076 139-225)
# ALX3 (Homo sapiens, UniProt O95076 139-225), sequence (O95076 139-225): as the sequence (O95076 139-225 N203Q) above, with Q65N counted along it
# ALX3 [24] = biological target: ALX3 (Homo sapiens, UniProt O95076 139-225, L168Q)
# ALX3 (Homo sapiens, UniProt O95076 139-225, L168Q), sequence (O95076 139-225 L168Q): as the sequence (O95076 139-225 N203Q) above, with L30Q, Q65N counted along it
# ALX3 [25] = biological target: ALX3 (Homo sapiens, UniProt O95076 139-225, L168V)
# ALX3 (Homo sapiens, UniProt O95076 139-225, L168V), sequence (O95076 139-225 L168V): as the sequence (O95076 139-225 N203Q) above, with L30V, Q65N counted along it
# HOXA2 [26] = biological target: HOXA2 (Homo sapiens, UniProt O43364 129-215, Y150S)
# HOXA2 (Homo sapiens, UniProt O43364 129-215, Y150S), sequence (O43364 129-215 Y150S): as the sequence (O43364 129-215 R185T) above, with Y22S, T57R counted along it
# ALX3 [27] = biological target: ALX3 (Homo sapiens, UniProt O95076 139-225, N203S)
# ALX3 (Homo sapiens, UniProt O95076 139-225, N203S), sequence (O95076 139-225 N203S): as the sequence (O95076 139-225 N203Q) above, with Q65S counted along it
# HOXA2 [28] = biological target: HOXA2 (Homo sapiens, UniProt O43364 129-215)
# HOXA2 (Homo sapiens, UniProt O43364 129-215), sequence (O43364 129-215): as the sequence (O43364 129-215 R185T) above, with T57R counted along it
# HOXB6 [29] = biological target: HOXB6 (Homo sapiens, UniProt P17509 132-218)
# HOXB6 (Homo sapiens, UniProt P17509 132-218), sequence (P17509 132-218): as the sequence (P17509 132-218 K202E) above, with E71K counted along it
# NKX2-6 [30] = biological target: T4, NKX2-6 (Homo sapiens, UniProt A6NCS4 118-204)
# T4 sequence: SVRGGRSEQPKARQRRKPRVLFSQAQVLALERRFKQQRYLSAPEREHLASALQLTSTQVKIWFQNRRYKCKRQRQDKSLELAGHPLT
# NKX2-6 [31] = biological target: T5, NKX2-6 (Homo sapiens, UniProt A6NCS4 118-204, F151L)
# T5 sequence: T4 sequence with F34L
sequence,measurement,setting,value
ACCCGTGC,binding signal,VENTX [1],"8.15 upbm affinity estimate (log intensity, higher = more binding, comparable within an allelic series)"
same,binding signal,VENTX [2],"8.32 upbm affinity estimate (log intensity, higher = more binding, comparable within an allelic series)"
same,binding signal,VENTX [3],"8.18 upbm affinity estimate (log intensity, higher = more binding, comparable within an allelic series)"
CTCCGTCC,binding signal,VENTX [1],"8.11 upbm affinity estimate (log intensity, higher = more binding, comparable within an allelic series)"
same,binding signal,VENTX [2],"8.05 upbm affinity estimate (log intensity, higher = more binding, comparable within an allelic series)"
same,binding signal,VENTX [3],"8.03 upbm affinity estimate (log intensity, higher = more binding, comparable within an allelic series)"
same,binding signal,ALX1 [4],"6.35 upbm affinity estimate (log intensity, higher = more binding, comparable within an allelic series)"
same,binding signal,ALX1 [5],"6.21 upbm affinity estimate (log intensity, higher = more binding, comparable within an allelic series)"
same,binding signal,PROP1 [6],"6.5 upbm affinity estimate (log intensity, higher = more binding, comparable within an allelic series)"
same,binding signal,PROP1 [7],"6.55 upbm affinity estimate (log intensity, higher = more binding, comparable within an allelic series)"
same,binding signal,PROP1 [8],"6.51 upbm affinity estimate (log intensity, higher = more binding, comparable within an allelic series)"
same,binding signal,ALX1 [9],"6.3 upbm affinity estimate (log intensity, higher = more binding, comparable within an allelic series)"
GTTAATAA,binding signal,VENTX [1],"10.8 upbm affinity estimate (log intensity, higher = more binding, comparable within an allelic series)"
same,binding signal,VENTX [2],"11.2 upbm affinity estimate (log intensity, higher = more binding, comparable within an allelic series)"
same,binding signal,VENTX [3],"10.6 upbm affinity estimate (log intensity, higher = more binding, comparable within an allelic series)"
CCCACGCA,binding signal,VENTX [1],"8.08 upbm affinity estimate (log intensity, higher = more binding, comparable within an allelic series)"
same,binding signal,VENTX [2],"7.93 upbm affinity estimate (log intensity, higher = more binding, comparable within an allelic series)"
same,binding signal,VENTX [3],"7.96 upbm affinity estimate (log intensity, higher = more binding, comparable within an allelic series)"
same,binding signal,VAX1 [10],"7.08 upbm affinity estimate (log intensity, higher = more binding, comparable within an allelic series)"
same,binding signal,VAX1 [11],"7.21 upbm affinity estimate (log intensity, higher = more binding, comparable within an allelic series)"
same,binding signal,VAX1 [12],"7.04 upbm affinity estimate (log intensity, higher = more binding, comparable within an allelic series)"
CGCCCGGA,binding signal,VENTX [1],"7.98 upbm affinity estimate (log intensity, higher = more binding, comparable within an allelic series)"
same,binding signal,VENTX [2],"7.85 upbm affinity estimate (log intensity, higher = more binding, comparable within an allelic series)"
same,binding signal,VENTX [3],"8.06 upbm affinity estimate (log intensity, higher = more binding, comparable within an allelic series)"
same,binding signal,HOXD13 [13],"9.55 upbm affinity estimate (log intensity, higher = more binding, comparable within an allelic series)"
same,binding signal,HOXD13 [14],"9.51 upbm affinity estimate (log intensity, higher = more binding, comparable within an allelic series)"
same,binding signal,HOXD13 [15],"9.62 upbm affinity estimate (log intensity, higher = more binding, comparable within an allelic series)"
CCTGGCTC,binding signal,VENTX [1],"8.01 upbm affinity estimate (log intensity, higher = more binding, comparable within an allelic series)"
same,binding signal,VENTX [2],"8.1 upbm affinity estimate (log intensity, higher = more binding, comparable within an allelic series)"
same,binding signal,VENTX [3],"8.06 upbm affinity estimate (log intensity, higher = more binding, comparable within an allelic series)"
same,binding signal,MSX2 [16],"9.46 upbm affinity estimate (log intensity, higher = more binding, comparable within an allelic series)"
same,binding signal,MSX2 [17],"9.51 upbm affinity estimate (log intensity, higher = more binding, comparable within an allelic series)"
same,binding signal,MSX2 [18],"9.47 upbm affinity estimate (log intensity, higher = more binding, comparable within an allelic series)"
ACTTATAA,binding signal,VENTX [1],"9.95 upbm affinity estimate (log intensity, higher = more binding, comparable within an allelic series)"
same,binding signal,VENTX [2],"10.5 upbm affinity estimate (log intensity, higher = more binding, comparable within an allelic series)"
same,binding signal,VENTX [3],"10 upbm affinity estimate (log intensity, higher = more binding, comparable within an allelic series)"
same,binding signal,HOXD13 [14],"11.3 upbm affinity estimate (log intensity, higher = more binding, comparable within an allelic series)"
same,binding signal,HOXD13 [15],"11 upbm affinity estimate (log intensity, higher = more binding, comparable within an allelic series)"
GCCCAGGC,binding signal,VENTX [1],"7.88 upbm affinity estimate (log intensity, higher = more binding, comparable within an allelic series)"
same,binding signal,VENTX [2],"7.61 upbm affinity estimate (log intensity, higher = more binding, comparable within an allelic series)"
same,binding signal,VENTX [3],"7.8 upbm affinity estimate (log intensity, higher = more binding, comparable within an allelic series)"
same,binding signal,HOXB6 [19],"8.91 upbm affinity estimate (log intensity, higher = more binding, comparable within an allelic series)"
same,binding signal,HOXA2 [20],"6.96 upbm affinity estimate (log intensity, higher = more binding, comparable within an allelic series)"
same,binding signal,ALX1 [4],"6.2 upbm affinity estimate (log intensity, higher = more binding, comparable within an allelic series)"
same,binding signal,ALX3 [21],"7.68 upbm affinity estimate (log intensity, higher = more binding, comparable within an allelic series)"
same,binding signal,HOXA2 [22],"10 upbm affinity estimate (log intensity, higher = more binding, comparable within an allelic series)"
same,binding signal,ALX1 [5],"6.3 upbm affinity estimate (log intensity, higher = more binding, comparable within an allelic series)"
same,binding signal,ALX3 [23],"7.31 upbm affinity estimate (log intensity, higher = more binding, comparable within an allelic series)"
same,binding signal,ALX3 [24],"7.59 upbm affinity estimate (log intensity, higher = more binding, comparable within an allelic series)"
same,binding signal,ALX3 [25],"7.69 upbm affinity estimate (log intensity, higher = more binding, comparable within an allelic series)"
same,binding signal,HOXA2 [26],"10.3 upbm affinity estimate (log intensity, higher = more binding, comparable within an allelic series)"
same,binding signal,ALX1 [9],"6.12 upbm affinity estimate (log intensity, higher = more binding, comparable within an allelic series)"
same,binding signal,ALX3 [27],"7.71 upbm affinity estimate (log intensity, higher = more binding, comparable within an allelic series)"
same,binding signal,HOXA2 [28],"7.01 upbm affinity estimate (log intensity, higher = more binding, comparable within an allelic series)"
same,binding signal,HOXB6 [29],"8.63 upbm affinity estimate (log intensity, higher = more binding, comparable within an allelic series)"
ACGCCGCC,binding signal,VENTX [1],"8.33 upbm affinity estimate (log intensity, higher = more binding, comparable within an allelic series)"
same,binding signal,VENTX [2],"8.43 upbm affinity estimate (log intensity, higher = more binding, comparable within an allelic series)"
same,binding signal,VENTX [3],"8.35 upbm affinity estimate (log intensity, higher = more binding, comparable within an allelic series)"
same,binding signal,NKX2-6 [30],"9.13 upbm affinity estimate (log intensity, higher = more binding, comparable within an allelic series)"
same,binding signal,NKX2-6 [31],"9.22 upbm affinity estimate (log intensity, higher = more binding, comparable within an allelic series)"
